Experimental data reported in PubChem BioAssay AID488895 (Broad Institute, 2010).
About 120 (0.035%) of roughly 340,000 compounds were called active. Many of the other results were omitted from the sample, so actives are more common in it than they were. Values without a mark were called inactive.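 Rule for the calls: active = mean replicate inhibition at least 50% and at least half of replicates individually reaching 50%; inconclusive = only one of the two criteria met; inactive = neither criterion met.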

Assay: blockers of twin-arginine translocation in E. coli – MC4100, TorA-mCherry reporter, fluorescence, single point, primary screen (AID 488895);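 note: exported cargo escapes ClpAP degradation while cytoplasmic cargo is degraded and loses fluorescence; 0% = median of neutral control wells and 100% = median of NaSCN control wells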
Details: E. coli MC4100 TorA-mCherry Tat export, at 10 µM, hits give high values

| Compound | inhibition |
| --- | --- |
| COc1ccccc1NC(=O)c1cc(N2C(=O)C3C4CCC(C4)C3C2=O)ccc1Cl (stereo not given) | -14.7% |
| O=C(CCc1nnc2ccc(NCc3ccccc3Cl)nn12)NCC1CCN(C2CCCC2)C1 (stereo not given) | 1.11% |
| CCn1ccnc1CN(C)C(=O)c1ccc2nc(Cc3ccc(OC)cc3)oc2c1 | -0.56% |
| Cc1nn(C)c(Oc2ccc(Cl)cc2)c1C=O | -0.515% |
| CCn1cc(S(=O)(=O)c2cccc(C)c2)c(=O)c2cc(F)c(N3CCN(C)CC3)cc21 | -3.59% |
| COc1cc(C2C(C#N)=C(C)NC3=C2C(=O)CC(C)(C)C3)ccc1O (stereo not given) | 4.04% |
| COc1cccc(-c2ccc(SCC(=O)N3CCN(c4ccccc4)CC3)nn2)c1 | 2.75% |
| C[n+]1ccccc1C1CCCC/C1=N\Nc1ccc([N+](=O)[O-])cc1[N+](=O)[O-] (stereo not given) | -6.35% |
| COc1ccc(-c2nn(C)c(=O)c3ccccc23)cc1CNC(=O)C1CCCCC1 | 5.51% |
| Cc1noc(C)c1COc1cccc(C(=O)Nc2cccnc2)c1 | 11.3% |
| CN1CCN(c2cc3c(cc2F)c(=O)c(C(=O)O)cn3CCF)CC1 | 81.7% (active) |
| CC1(C)O[C@@H]2[C@H](O1)[C@@H](COS(=O)(=O)O)O[C@H]2n1ccc(=O)[nH]c1=O | -1.01% |
| O=C(O)CCCn1cc(NC(=O)COc2cccc(Cl)c2)cn1 | -4.8% |
| NC(=O)C1(N2CCCCC2)CCN(C(=O)c2ccc(C#Cc3ccccc3)o2)CC1 | -3.45% |
| CCn1cc(/C=C(\NC(=O)c2cc(OC)c(OC)c(OC)c2)C(=O)N2CCN(C)CC2)c2ccccc21 | 6.75% |
| COc1ccc(NC(=O)CSc2nc(NS(=O)(=O)c3ccc(C)cc3)cc(=O)[nH]2)cc1 | 0.509% |
| O=C(O)c1ccccc1OCc1ccccc1Cl | -2.88% |
| NC(=O)C[C@@H]1NC(=O)CNC(=O)c2cc([N+](=O)[O-])cc(I)c2NCCC(C(N)=O)NC1=O (stereo not given in full) | -3.55% |
| COc1cccc(C(C(=O)NC2CCCC2)N(C(=O)c2ccco2)c2cccc(C(C)=O)c2)c1OC (stereo not given) | 7.67% |
| COc1c(N2CCN(C(=S)Nc3ccccc3F)C(C)C2)c(F)cc2c(=O)c(C(=O)O)cn(C3CC3)c12 (stereo not given) | 91.3% (active) |
| CCNC(=O)CC1C(=O)N(c2ccc(OC)cc2)C(=S)N1CCc1ccncc1 (stereo not given) | 5.06% |
| COc1ccc(N(CC(=O)NCc2ccc(F)cc2)C(=O)CCC(=O)Nc2nccs2)cc1 | 2.29% |
| O=C(CNC(=O)OCc1ccccc1)NC1CCCCNC1=O (stereo not given) | 10.8% |

| Compound | inhibition |
| --- | --- |
| CCCCNC(=O)c1cn(CC)c2cc(N3CCN(C(=O)c4ccco4)CC3)c(F)cc2c1=O | -4.43% |
| CC(=O)N1CCN(CC(c2ccccc2)c2ccccc2)CC1 | -7.44% |
| O=C1NCCn2nc3ccccc3c21 | -31.2% |
| COc1cc(C(=O)N2CCN(C/C=C/c3ccccc3)CC2)cc(OC)c1C | 6.19% |
| CN1CCN(S(=O)(=O)c2ccc(N3CCN(c4ccccc4O)CC3)c([N+](=O)[O-])c2)CC1 | -4.89% |
| C=C1c2c(Cl)ccc(O)c2C(O)=C2C(=O)[C@]3(O)C(O)=C(C(N)=O)C(=O)[C@@H](N(C)C)[C@@H]3[C@@H](O)C12 (stereo not given in full) | 28.9% |
| CSc1ccc(/C=C/C(=O)NC23CC4CC(CC(C4)C2)C3)cc1 | 1.4% |
| Cc1ccc(/C=N/NC(=O)COc2ccccc2-c2ccccc2)cc1 | 0.565% |
| Cc1cc(C(F)F)n2nc(C(=O)Nc3ccc(S(=O)(=O)NC45CC6CC(CC(C6)C4)C5)cc3)nc2n1 | 10.1% |
| CCCn1c(C)cc(/C=C(\C#N)C(=O)OCC(=O)N(C)c2c(N)n(Cc3ccccc3)c(=O)[nH]c2=O)c1C | 11% |
| O=C1C(Cl)=C(Oc2ccccc2)C(=O)c2ccccc21 | -14.1% |
| CC1CCN(C(=S)NC2CC3CCC2C3)CC1 (stereo not given) | -4.26% |
| CCC(=O)N1c2ccccc2NC2=C(C(=O)CCC2)C1c1ccco1 (stereo not given) | -4.89% |
| CC1CCCN(C(=O)c2ccc3c(c2)C(=O)N(CCC2=CCCCC2)C3=O)C1 (stereo not given) | 5.37% |
| CCn1cc(C(=O)NCCC(=O)NCCO)c(=O)c2cc3c(cc21)OCO3 | 0.475% |
| O=C(c1cn(-c2ccccc2)nc1-c1cccnc1)N1CCN(S(=O)(=O)c2ccccc2F)CC1 | 7.82% |
| Cc1nc(C(=O)N2CCCC(C(=O)c3ccc(Cl)cc3)C2)cs1 (stereo not given) | 0.604% |
| O=C(CN1CCN(S(=O)(=O)c2ccc(F)cc2)CC1)NC1CC1 | 2.17% |
| CN(CCc1ccccc1)C(=O)c1cccc(NC(=O)Cc2cccc(NC(=O)C3CCCN(C(=O)C4CCC4)C3)c2)c1 (stereo not given) | 2.65% |
| CC[C@]12c3[nH]c4cc(CCC(=O)N(C)C)ccc4c3CCN1C(=O)[C@@H](CC(=O)NCCCN(C)C)C[C@@H]2C(=O)N1CCN(C(=O)c2ccco2)CC1 | -1.81% |
| CCc1nc(C)cn1S(=O)(=O)c1cc([N+](=O)[O-])ccc1Cl | -13.2% |
| O=C(COc1coc(CN2CCN(c3ccccc3)CC2)cc1=O)N1CCc2ccccc21 | -5.1% |
